Source: PubChem BioAssay
Values without a mark were called inactive. Active and inactive are the calls of the source.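 How the source made its calls, unless noted: active means mean inhibition over 43.08%, the solvent-only control mean plus 3 SD; inactive means the rest.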

Key:
[1] = biological target: Nuclear receptor coactivator 3 (Homo sapiens) (UniProt Q9Y6Q9); experiment: NCOA3 GAL4-fusion reporter inhibition – cell-based, luminescence, quadruplicate, confirmation (AID 588792); conditions: HEK293 GAL4-SRC3 luciferase reporter, at 3.6 µM, hits give high values;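 further: 0% = DMSO treated cells and 100% = gossypol at 36 µM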
Nuclear receptor coactivator 3 (Homo sapiens), sequence (Q9Y6Q9 whole entry, looked up, the tested form may be a part): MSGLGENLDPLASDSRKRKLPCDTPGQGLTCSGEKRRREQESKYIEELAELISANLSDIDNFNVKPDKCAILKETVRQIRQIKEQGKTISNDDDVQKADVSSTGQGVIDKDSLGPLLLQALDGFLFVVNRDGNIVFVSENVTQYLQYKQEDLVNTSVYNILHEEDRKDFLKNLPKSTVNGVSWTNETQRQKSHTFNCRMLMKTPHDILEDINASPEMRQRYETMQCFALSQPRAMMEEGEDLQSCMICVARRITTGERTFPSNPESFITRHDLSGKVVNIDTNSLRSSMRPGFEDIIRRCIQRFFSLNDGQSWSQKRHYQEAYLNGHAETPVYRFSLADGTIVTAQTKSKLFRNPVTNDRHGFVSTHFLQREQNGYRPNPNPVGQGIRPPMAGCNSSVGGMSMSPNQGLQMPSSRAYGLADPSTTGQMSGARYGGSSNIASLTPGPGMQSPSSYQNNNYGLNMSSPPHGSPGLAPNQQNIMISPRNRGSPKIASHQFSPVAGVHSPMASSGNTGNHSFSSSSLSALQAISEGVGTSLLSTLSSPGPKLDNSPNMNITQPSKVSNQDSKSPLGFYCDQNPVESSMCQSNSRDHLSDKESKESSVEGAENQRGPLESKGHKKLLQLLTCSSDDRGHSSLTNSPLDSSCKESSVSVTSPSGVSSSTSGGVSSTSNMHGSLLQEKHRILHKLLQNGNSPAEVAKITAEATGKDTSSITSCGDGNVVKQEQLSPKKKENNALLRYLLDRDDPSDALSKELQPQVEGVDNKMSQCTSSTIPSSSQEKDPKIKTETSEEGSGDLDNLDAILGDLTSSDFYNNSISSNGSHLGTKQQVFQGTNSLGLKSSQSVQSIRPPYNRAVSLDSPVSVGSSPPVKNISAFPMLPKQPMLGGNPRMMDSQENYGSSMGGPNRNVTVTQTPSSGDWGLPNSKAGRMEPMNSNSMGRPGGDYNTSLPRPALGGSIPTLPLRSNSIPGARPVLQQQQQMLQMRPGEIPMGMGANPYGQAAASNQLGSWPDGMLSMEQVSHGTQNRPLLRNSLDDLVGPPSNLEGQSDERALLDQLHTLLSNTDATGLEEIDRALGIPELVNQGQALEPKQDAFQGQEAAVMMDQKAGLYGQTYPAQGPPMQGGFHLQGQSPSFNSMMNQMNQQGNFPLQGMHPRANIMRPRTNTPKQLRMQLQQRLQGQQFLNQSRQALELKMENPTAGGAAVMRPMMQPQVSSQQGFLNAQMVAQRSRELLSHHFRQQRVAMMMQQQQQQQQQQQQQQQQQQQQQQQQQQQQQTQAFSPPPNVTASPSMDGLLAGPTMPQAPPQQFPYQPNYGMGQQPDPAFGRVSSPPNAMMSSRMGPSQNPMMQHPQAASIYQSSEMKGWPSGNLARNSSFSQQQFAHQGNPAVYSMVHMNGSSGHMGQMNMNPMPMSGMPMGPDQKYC

[2] = test system: transactivating tegument protein VP16 (Human herpesvirus 1), Gal4-VP16 luciferase reporter; experiment: repression of VP16-driven luciferase reporter – cell-based, luminescence, high throughput, counter-screen for SRC3 inhibitor project (AID 588794; in the data active means inhibition above about 30%); conditions: mammalian cells, at 3.6 µM, hits give high values

## Cc1ccsc1C(=O)C1CCCN(Cc2cccn2-c2ccc(Cl)cn2)C1 (centres undefined)
[1]
  inhibition: -3.2%
[2]
  inhibition: 23.2%

## COc1ccc2nc(NC(=O)C3CCN(S(=O)(=O)c4cccs4)CC3)sc2c1
[1]
  inhibition: 20.3%
[2]
  inhibition: 15.2%

## CS(=O)(=O)c1ccc(Sc2nc3ccccc3s2)c([N+](=O)[O-])c1
[1]
  inhibition: 45.8% (active)
[2]
  inhibition: 19.5%

## CN1C(=O)C2(C(C#N)=C(N)N(c3cc(Cl)cc(Cl)c3)C3=C2C(=O)CCC3)c2ccccc21 (centres undefined)
[1]
  inhibition: 30.9%
[2]
  inhibition: 27.9%

## Cc1sc(-c2ccccn2)nc1OC(=O)c1ccc(F)cc1F
[1]
  inhibition: 13.9%
[2]
  inhibition: 16.1%

## N#C/C(C(N)=O)=C1/CCc2ccccc2N1
[1]
  inhibition: 21.2%
[2]
  inhibition: -2.45%

## CCOC(=O)c1c(NC(=O)COc2cccc3c2CCN(C)C3=O)sc2c1CCC2
[1]
  inhibition: -1.43%
[2]
  inhibition: 10.2%

## CC1=C(NCCc2ccccc2)CCC1=O
[1]
  inhibition: 0.47%
[2]
  inhibition: -7.31%

## O=C(Nc1cccc2ccccc12)OC1C=CS(=O)(=O)C1 (centres undefined)
[1]
  inhibition: 25.6%
[2]
  inhibition: 15.6%

## COc1cc(NC(=O)C2CCN(S(=O)(=O)c3ccc(N4CCCC4=O)cc3)CC2)cc(OC)c1
[1]
  inhibition: 7.83%
[2]
  inhibition: 5.99%

## CCc1nc2ccccc2c(C(=O)OCC(=O)Nc2cccc(S(=O)(=O)N3CCOCC3)c2)c1C
[1]
  inhibition: 1.17%
[2]
  inhibition: 8.71%

## CCOC(=O)Cc1[nH]nc2c1C(c1cccc(OC)c1OC)C(C#N)=C(N)O2 (centres undefined)
[1]
  inhibition: -9.29%
[2]
  inhibition: 0.25%
